Screening data (PubChem)
PrPC TRFRET: reduces human prion protein on the cell surface | cell surface PrPC, TR-FRET read-out | inhibition, % at 13.8 µM | P04156 | 370,000 tested, 0.43% active | AID 720596; in the data active = inhibition above about 24%
SARS 3CLpro inh-1: SARS-CoV 3CLpro protease inhibition; P0C6X7; recombinant SARS-CoV 3CLpro, quenched FRET peptide cleavage; inhibition, % at 6 µM; 290,000 tested, 0.14% active; AID 1706; in the data active = inhibition above about 12%
BJeLR lethal: kills HRASV12-expressing BJeLR cells; BJeLR (HRASV12) viability, CellTiter-Glo ATP luminescence, 48 h; inhibition, % (concentration not given with the values); 300,000 tested, 0.17% active; in the data active = inhibition above about 50%
VHR inh abs: DUSP3 (human) phosphatase inhibition; P51452; recombinant VHR phosphatase, pNPP absorbance; inhibition, % at 13.3 µM; 290,000 tested, 0.52% active; AID 1654; in the data active = inhibition above about 50%
Target sequence (P51452 whole entry, looked up): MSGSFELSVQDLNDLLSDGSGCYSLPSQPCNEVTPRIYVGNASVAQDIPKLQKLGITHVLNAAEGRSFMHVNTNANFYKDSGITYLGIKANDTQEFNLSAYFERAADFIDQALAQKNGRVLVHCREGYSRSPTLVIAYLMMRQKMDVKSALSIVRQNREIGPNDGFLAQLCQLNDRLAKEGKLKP
SARS 3CLpro inh-2: confirmation of SARS coronavirus 3C-like protease inhibitors; QFRET protease activity assay, 3CLpro; inhibition, % at 6 µM; shares compounds with SARS 3CLpro inh-1; 380 tested, 36% active; in the data active = inhibition above about 13%
Of the large screens only hits and unclear results are named; the others gave an inactive call (follow-up assays come after a bar, where shown). The list is not random: actives were taken first. Their share in the collection is about 1.1%.

CCCCc1ccc(-c2nc(-c3ccncc3)no2)cc1	none
Cc1ccc(Nc2nc(N)c([N+](=O)[O-])c(N3CCOCC3)n2)cc1C	SARS 3CLpro inh-1 12.8 | SARS 3CLpro inh-2 inactive
CCCOC(=O)c1c(-c2ccc(C)cc2C)csc1NC(=O)C1C2CCC(O2)C1C(=O)O (stereo unspecified)	SARS 3CLpro inh-1 12.5 | SARS 3CLpro inh-2 inactive
CCC(C)(C)NC(=O)C(c1cccn1C)N(C(=O)Cn1nnc2ccccc21)c1ccc(NC(C)=O)cc1 (stereo unspecified)	SARS 3CLpro inh-1 45.9 | SARS 3CLpro inh-2 50.4
COC(=O)[C@]12C[C@H](CC(=O)NCCCN3CCCC3=O)C(=O)N(Cc3ccccc3)C1=C[C@H](COCc1ccccc1)O[C@@H]2C	none (no result: SARS 3CLpro inh-1, BJeLR lethal, VHR inh abs)
Cc1cc(Cl)ccc1OC(C)C(=O)Nc1ccc(S(=O)(=O)Nc2cnc3ccccc3n2)cc1 (stereo unspecified)	SARS 3CLpro inh-1 12.4 | SARS 3CLpro inh-2 inactive
C[C@H](NC(=O)N1CCn2c1nc1ccccc12)C(=O)NCc1ccccc1	none
COc1ccc(S(=O)(=O)N2CCN(C(=O)Nc3ccccc3OC)CC2)cc1	SARS 3CLpro inh-1 13.3 | SARS 3CLpro inh-2 inactive
CNC(=O)c1cc2cc(OC)ccc2oc1=O	none (no result: PrPC TRFRET)
Cc1cccc(-n2nc(C)c3c(C(=O)O)cc(-c4cccs4)nc32)c1	SARS 3CLpro inh-1 12.7 | SARS 3CLpro inh-2 inactive
CC/C(=N\NC(=O)C1CCCC1)c1cccc(Br)c1	none (no result: BJeLR lethal)
CC(C)(C)c1ccc(-c2nnc(SCC(=O)Nc3ccc(S(=O)(=O)Nc4nccs4)cc3)n2-c2ccc(Cl)cc2)cc1	none (no result: SARS 3CLpro inh-1, BJeLR lethal, VHR inh abs)
CCOC(=O)NN=C1CN(S(=O)(=O)c2ccc(C)cc2)C1	none
COc1ccccc1/C=C/C(=O)c1cc(Br)ccc1OC(=O)c1ccco1	SARS 3CLpro inh-1 14.8 (no result: VHR inh abs) | SARS 3CLpro inh-2 50.0
O=C(NCc1ccco1)C(c1cccs1)N(Cc1ccccc1)C(=O)Cn1nnc2ccccc21 (stereo unspecified)	SARS 3CLpro inh-1 20.3 | SARS 3CLpro inh-2 28.7
COc1ccc(NC(=O)Nc2cnccn2)c(OC)c1	none
O=C(NCc1ccco1)C(c1ccco1)N(Cc1cccs1)C(=O)Cn1nnc2ccccc21 (stereo unspecified)	SARS 3CLpro inh-1 14.2 | SARS 3CLpro inh-2 inactive
OCCN1CCN(C(=S)c2ccc(Cl)cc2)CC1	none
NC(=O)CCn1c(C(=O)c2cccc([N+](=O)[O-])c2)c2ccccc2[n+]1[O-]	SARS 3CLpro inh-1 26.5 | SARS 3CLpro inh-2 25.5
CC1SC(c2cccc(Cl)c2)NC1=O (stereo unspecified)	none
C#CCNC(=O)C[C@H]1C[C@@]2(C(=O)OC)C(=C[C@H](C(C)(C)C)O[C@@H]2C)N(CCC2=CCCCC2)C1=O	none (no result: SARS 3CLpro inh-1, BJeLR lethal, VHR inh abs)
COc1cccc(/C=C2\SC(=S)N(CC(=O)N(C)C3CCS(=O)(=O)C3)C2=O)c1 (stereo unspecified)	none
CCOc1ccc(C2C(C(=O)c3ccc(C)o3)=C(O)C(=O)N2c2nc(C)c(C(=O)OC)s2)cc1 (stereo unspecified)	SARS 3CLpro inh-1 12.4 | SARS 3CLpro inh-2 inactive
O=C(NCc1ccco1)C(c1ccco1)N(CCc1ccccc1)C(=O)Cn1nnc2ccccc21 (stereo unspecified)	SARS 3CLpro inh-1 25.9 | SARS 3CLpro inh-2 27.6
Cc1ccc(CN(C(=O)Cn2nnc3ccccc32)C(C(=O)NCc2ccco2)c2cccs2)cc1 (stereo unspecified)	SARS 3CLpro inh-1 25.4 | SARS 3CLpro inh-2 19.1
COCCNC(=O)C(c1ccc(C)o1)N(C(=O)Cn1nnc2ccccc21)c1ccccc1 (stereo unspecified)	SARS 3CLpro inh-1 13.8 | SARS 3CLpro inh-2 inactive
CCn1cc(C(=O)NCCCOC)c(=O)c2cc(S(=O)(=O)N(C)C3CCCCC3)ccc21	none
COCCNC(=O)C(c1ccccc1)N(Cc1cccs1)C(=O)Cn1nnc2ccccc21 (stereo unspecified)	SARS 3CLpro inh-1 23.0 | SARS 3CLpro inh-2 21.2
Cc1cc(C(N)=O)c2ccccc2n1	none
Cc1ccc(C(=O)c2c3ccc(C(F)(F)F)cc3[n+]([O-])n2CCC(N)=O)cc1	SARS 3CLpro inh-1 26.8 | SARS 3CLpro inh-2 21.3
COc1ccc2nc(C)cc(SCC(NC(C)=O)C(=O)OC(C)C)c2c1 (stereo unspecified)	none
CSc1nc2ccccc2n1CC(=O)Nc1ccccc1	none
O=C(NCc1ccco1)Nc1ccc([N+](=O)[O-])cc1	none
CCOC(=O)c1c(S(=O)(=O)Nc2ccc(C)c(F)c2)c(C)n(C)c1C	none
CN(Cc1ccc(F)cc1)S(=O)(=O)c1nnc(NC(=O)c2ccccc2Br)s1	SARS 3CLpro inh-1 12.7 | SARS 3CLpro inh-2 inactive
O=C(Cn1nnc2ccccc21)N/N=C\c1cccs1	SARS 3CLpro inh-1 13.7 | SARS 3CLpro inh-2 16.5
COc1ccc(NC(=O)COC(=O)CNC(=O)c2cccs2)cc1Cl	none (no result: SARS 3CLpro inh-1, BJeLR lethal, VHR inh abs)
NC(=O)CCn1c(C(=O)c2cc(Cl)c(N)c(Cl)c2)c2ccccc2[n+]1[O-]	SARS 3CLpro inh-1 29.8 | SARS 3CLpro inh-2 35.0
CC(=O)NC(c1ccccc1)c1nc(-c2cccs2)cs1 (stereo unspecified)	none (no result: SARS 3CLpro inh-1, BJeLR lethal, VHR inh abs)
COc1ccc(Cl)cc1NC(=O)CN1CCCCCC1	none
O=C(CCl)N=c1sccn1Cc1ccc(Cl)cc1Cl	SARS 3CLpro inh-1 33.0 | SARS 3CLpro inh-2 63.2
CC1=C(C(=O)N(C)C)CC(CC(=O)NCCN2CCOCC2)C(=O)N1Cc1ccc(C(C)(C)C)cc1 (stereo unspecified)	none (no result: SARS 3CLpro inh-1, BJeLR lethal, VHR inh abs)
Cc1nonc1NC(=O)CSc1nc(CCC2CCCC2)nc2ccccc12	none
O=C(CCl)N=c1sccn1Cc1ccccc1Cl	SARS 3CLpro inh-1 41.3, BJeLR lethal 110.1 | SARS 3CLpro inh-2 57.9
CC(C)OP(=O)(OC(C)C)C1(NS(=O)(=O)c2ccc(Cl)cc2)C=C(Cl)C(=O)C(Cl)=C1	SARS 3CLpro inh-1 17.0 | SARS 3CLpro inh-2 inactive
CCN(c1ccccc1)S(=O)(=O)c1nnc(NC(=O)c2ccccc2OC)s1	SARS 3CLpro inh-1 12.7 | SARS 3CLpro inh-2 inactive
O=C(NCC(=O)N(c1ccc(F)cc1)C(C(=O)NC1CCCC1)c1cccnc1)c1cccs1 (stereo unspecified)	none
COc1ccccc1C(=O)Nc1nc2ccccc2s1	SARS 3CLpro inh-1 12.9 | SARS 3CLpro inh-2 inactive
Cc1ccc(-c2nc(Nc3cccc(O)c3)c3ccccc3n2)cc1	none (no result: VHR inh abs)
Cc1ccc(/C=C/C(=O)c2cc(Br)ccc2OC(=O)c2ccco2)cc1	SARS 3CLpro inh-1 23.1 | SARS 3CLpro inh-2 32.4
Cc1ccc(OCC(=O)Nc2cc(C)on2)c([N+](=O)[O-])n1	none
C#CCCN([C@H](C(=O)OC)C(C)C)S(=O)(=O)c1ccccc1Br	none (no result: SARS 3CLpro inh-1, BJeLR lethal, VHR inh abs)
COc1cc(/C=N\NC(=O)Cn2nnc3ccccc32)cc(OC)c1OC	SARS 3CLpro inh-1 37.5 | SARS 3CLpro inh-2 56.6
COCCN(C(=O)CSc1nnc(-c2ccccc2F)o1)c1c(N)n(Cc2ccccc2)c(=O)[nH]c1=O	none (no result: SARS 3CLpro inh-1, BJeLR lethal, VHR inh abs)
